# An excerpt weighted towards active compounds, which were near 11% of everything screened.
# SW480 rerep – A quantitative high throughput screen for small molecules that induce DNA re-replication in SW480 colon adenocarcinoma cells; SW480 DNA re-replication, Hoechst DNA content imaging, 48 h; AID 624297, 2012; 340,000 compounds, 1.8% hits; Potency, µM (top dose mostly 46.1 µM), for the others: at the highest dose re-replication activation, most hits filed as activators; note: potency is the fitted concentration of half-maximal effect; % of control where 0% means no effect; nearly all actives have a fitted effect of over 55% in size
#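 Readout is total intensity of Hoechst-stained nuclei, excited at 405 nm and collected at 500-530 nm. Compound treatment lasted 48 hr at 37 C in 5% CO2 before staining.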
# IL-1B inflam inh – qHTS for Inhibitors of Inflammasome Signaling: IL-1-beta AlphaLISA Primary Screen; activity change, % at 57.5 µM; 360,000 compounds, 4.7% hits; THP-1 LPS/ATP IL-1B secretion, AlphaLISA, 16 h; hits give low values; in the data active = activity change below about -50%; inconclusive = mostly about -30% to -49%; note: % is set by controls: 0 for no effect and ±100 for the full control effect
#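 THP-1 cells pretreated 1 hr with compounds (up to 57.5 uM final), then stimulated with LPS (250 ng/mL final) plus ATP (1.25 mM final); secreted IL-1B measured by AlphaLISA after 16 hr, decreased signal indicating inhibition.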
# RORgamma inh – qHTS for inhibitors of ROR gamma transcriptional activity | Potency, µM (titrated, usually from 53.6 µM), inactives show top-dose activity change, negative = inhibition, actives largely listed as inhibitors | 310,000 compounds, 5.4% hits | Drosophila S2 Gal4-RORgamma UAS-luciferase reporter, 20 h; note: potency is the fitted concentration of half-maximal effect; % is set by controls: 0 for no effect and ±100 for the full control effect; nearly all actives have a fitted effect of over 60% in size
# Target sequence (P51450 whole entry, looked up, the tested form may be a part): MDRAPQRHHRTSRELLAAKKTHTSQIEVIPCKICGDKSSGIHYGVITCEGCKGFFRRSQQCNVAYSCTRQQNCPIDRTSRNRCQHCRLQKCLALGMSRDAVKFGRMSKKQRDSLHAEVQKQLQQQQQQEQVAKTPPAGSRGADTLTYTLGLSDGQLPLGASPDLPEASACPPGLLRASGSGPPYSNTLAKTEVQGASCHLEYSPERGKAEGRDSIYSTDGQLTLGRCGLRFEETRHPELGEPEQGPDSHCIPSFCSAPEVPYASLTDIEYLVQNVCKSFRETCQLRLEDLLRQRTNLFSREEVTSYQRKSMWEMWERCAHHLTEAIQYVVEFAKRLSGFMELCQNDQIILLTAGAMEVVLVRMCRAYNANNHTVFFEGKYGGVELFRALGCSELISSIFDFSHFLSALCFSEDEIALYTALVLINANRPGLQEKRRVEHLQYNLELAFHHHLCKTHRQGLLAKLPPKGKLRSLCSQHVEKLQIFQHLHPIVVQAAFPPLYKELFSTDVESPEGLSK
#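 Luciferase reporter read in Schneider cells carrying Gal4-RORγ (mouse) and UAS-Photinus luciferase; cells given compound 1 h before 700 uM copper sulfate induction, then incubated 20 h at ambient temperature.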
# VP16 counter – VP16 counterscreen qHTS for inhibitors of ROR gamma transcriptional activity; 310,000 compounds, 3.5% hits; Drosophila S2 Gal4-VP16 UAS-luciferase, luminescence, 20 h; AID 2546, 2010; Potency, µM (doses to about 53.6 µM), for the others: top-dose activity, negative = inhibition, usual class: inhibitors;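 note: Gal4-VP16 expression switched on by copper sulfate through the metallothionein promoter; potency is the fitted concentration of half-maximal effect; % is set by controls: 0 for no effect and ±100 for the full control effect; nearly all actives have a fitted effect of over 50% in size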
# MCF10A rerep – A quantitative high throughput screen for small molecules that induce DNA re-replication in MCF 10a normal breast cells; Potency, µM (doses to about 46.1 µM), for the others: top-dose activity, positive = re-replication, actives largely listed as activators; AID 624296, 2012; MCF 10A DNA re-replication, Hoechst nuclear intensity, 48 h; 350,000 compounds, 2.9% hits; note: potency is the fitted concentration of half-maximal effect; % of control where 0% means no effect; nearly all actives have a fitted effect of over 50% in size
# Active calls of the source: *; ? = inconclusive; . = not tested or not shown; [ ] = another dose, or the depositor's remark. Unless noted, calls come from the whole dose curve; as a rule, active = well fitted curve in the direction sought with a large enough effect; inconclusive = small, poorly fitted or top-dose-only effect, or another doubt; inactive = no such curve, though single readings can be large; an effect the other way counts as inactive or inconclusive.
SMILES,SW480 rerep,IL-1B inflam inh,RORgamma inh,VP16 counter,MCF10A rerep
O=C(CN1C(=O)NC2(CCCCC2)C1=O)Nc1cccc2ncccc12,21µM*,1,.,.,0%
COc1cccc(/C=C2\SC(=S)N(CCC(=O)NCCc3ccc(O)cc3)C2=O)c1,?,-85*,-12%,-29%,?
C[C@@H]1CN([C@H](C)CO)C(=O)c2cc(NS(=O)(=O)c3cccs3)ccc2O[C@H]1CN(C)Cc1ccccc1,-8%,-8,.,.,22%
COc1ccccc1N1CCN(C2CCCN(C(=O)CCc3cnn(C)c3)C2)CC1 (centres undefined),-2%,15,-5%,-9%,1%
Cc1ncc(CO)c(/C=N/Nc2ccc(C(F)(F)F)cn2)c1O,?,63,?,16µM*,6%
CC1CCc2nc(NC(=O)Nc3ccc4c(c3)OCO4)sc2C1 (centres undefined),1%,-75*,-20%,7%,?
Cc1ccsc1/C=N/NC(=O)CSCc1ccc(Cl)cc1,-8%,-11,11µM*,10µM*,3%
CCn1c(SCC(=O)Nc2nc3ccc(C)cc3s2)nc2c(c1=O)SC(C)C2 (centres undefined),?,-83*,32%,1%,?
COC(=O)[C@@]12C[C@@H](CC(=O)NCC3CCCCC3)C(=O)N(Cc3ccc4c(c3)OCO4)C1=CCC(C)(C)C2,.,-54*,.,.,.
COc1ccc(OCC(=O)Nc2nc3ccc(NC(C)=O)cc3s2)cc1,-7%,14,1%,-19%,?
CCN(CC)C1=NS(=O)(=O)c2cc([N+](=O)[O-])ccc21,12µM*,5,?,-2%,?
COc1ccc(C(=O)NC(=S)Nc2cccc(Cl)c2N2CCOCC2)cc1[N+](=O)[O-],7.3µM*,10,1.8µM*,5µM*,-4%
CCN(c1ccccc1)S(=O)(=O)c1cccc(C(=O)NCC(c2cccs2)N2CCOCC2)c1 (centres undefined),-5%,?,.,.,6%
Cc1ccc(NC(=O)c2ncn(CCCNCc3ccccc3)n2)cc1C,10%,?,.,.,6%
O=C(Cn1cnc([N+](=O)[O-])c1)Nc1cc(Oc2ccc(Cl)cc2Cl)cc([N+](=O)[O-])c1,?,-58*,?,?,?
Cc1cc(C)n(CCC(=O)N/N=C/c2ccc(Cl)c([N+](=O)[O-])c2)n1,-4%,-90*,3%,7%,7%
O=NN(CC(=O)NN=CC=Cc1ccccc1)CC(=O)NN=CC=Cc1ccccc1,.,47,.,.,.
Cc1ccc(Nc2nc(Cl)c(C=O)s2)cc1Cl,?,-102*,?,17%,18µM*
CCCOc1ccccc1C1NC(=O)NC(C)=C1C(=O)OCc1ccccc1 (centres undefined),0%,-71*,1%,?,-2%
CCOC(=O)Cn1c2ccccc2c2nc3ccccc3nc21,-10%,21,-6%,-13%,0%
COc1ccc(CC(=O)Nc2ccncc2Cl)cc1,8%,-9,3%,3%,1%
CCCN(C)C1CN(Cc2cn(Cc3cccc(C(F)(F)F)c3)nn2)S(=O)(=O)C1 (centres undefined),.,3,.,.,.
Cc1cc(C)c(CN2CCN(CCCn3cnc(C(=O)Nc4ccc(C)c(C)c4)n3)CC2)c(C)c1,7.3µM*,?,.,.,?
O=C(CN1C(=O)C(c2ccc(F)cc2)=NC12CCCC2)Nc1ccc(F)cc1,4%,-20,-16%,?,-1%
COc1ccc(NC(=O)N2CC3(CCN(C(=O)c4cc(C(F)(F)F)cc(C(F)(F)F)c4)CC3)C2)cc1,.,.,-10%,-21%,.
SMILES,SW480 rerep,IL-1B inflam inh,RORgamma inh,VP16 counter,MCF10A rerep
Cc1cccc(CN2CCC(C(=O)Nc3cccc(-c4cccc(F)c4)c3)CC2)n1,?,?,7.1µM*,?,?
COc1cccc(N2C(=O)Nc3ccc(Br)cc3C2(O)C(=O)NCCCN(C)C)c1 (centres undefined),1%,21,10%,2%,-1%
Cc1c(C)n2c(SCC(=O)Nc3cccc4ccccc34)nnc2[nH]c1=O,23µM*,4,.,.,16%
O=C(C1CCCCC1)N1C[C@@H](O)[C@H](n2cc(-c3ccc(F)cc3)nn2)C[C@@H]1c1ccccc1,.,-8,.,.,.
CCOC(=O)[C@]12CCC=C1N(Cc1cccc3ccccc13)C(=O)[C@H](CC(=O)NCCCCc1ccccc1)C2,.,-70*,.,.,.
CCc1ccc(/C=C2\SC(=S)N(CCCC(=O)Nc3ccc(C(=O)O)cc3)C2=O)cc1,-7%,0,4µM*,?,17%
CCOC(=O)C1=C(CNCc2ccccc2Cl)NC(=O)NC1c1cccc([N+](=O)[O-])c1 (centres undefined),-1%,?,26%,-14%,4%
S=c1[nH]nc(C2COc3ccccc3O2)o1 (centres undefined),1%[9.22 µM],11,?,0%,?
CC1=CC2C(C(C)C)CCC(C)(O)C2CC1 (centres undefined),.,.,-18%,-10%,.
CC(=O)c1ccccc1NC(=O)c1ccc(OCc2c(C)noc2C)cc1,1%,-66*,.,.,16%
CN(C)C(CNC(=O)CSc1nc2sc3c(c2c(=O)n1C)CCCC3)c1ccccc1 (centres undefined),-13%,-1,.,.,?
O=C(Cn1nc(-c2ccccc2)ccc1=O)N1CCCCC1,1%,-1,-7%,13%,1%
Cc1[nH]n(-c2nc(-c3ccccc3F)cc(=O)[nH]2)c(=O)c1CCO,-18%,-9,10µM*,-2%,-3%
CCN(CC(=O)Nc1ccc(OC)cc1)CC(=O)Nc1ccc(Br)cc1F,-26%,9,22%,3%,-26%
O=S(=O)(c1ccccc1)N1CCN(C(=S)Nc2ccc(Br)cc2)CC1,-2%,-50*,-35%,-3%,2%
NC(=S)N/N=C/c1ccc2ccccc2c1,0%,7,?,?,-1%
CCOC(=O)c1c(C)n(C)c2ccc(OCC(O)Cn3nc(C)c(Br)c3C)cc12 (centres undefined),9%,-6,4%,-6%,15µM*
Cc1ccccc1NC(=O)COc1ccccc1C,2%,-3,.,.,-1%
CC1=NN(/C(=N\c2nnc(C)s2)Nc2ccc(C(C)(C)C)cc2)[C@H](c2ccc(C)cc2)S1,?,?,18µM*,?,?
Cc1ccc(S(=O)(=O)CC(=O)N(CCCN(C)C)c2nc3ccc(C)cc3s2)cc1,0%,-55*,.,.,1%
COCCNC(=O)C1(C)C=CCN1C(C)=O (centres undefined),.,.,0%,28%,.
COc1ccc(S(=O)(=O)N2CCN(Cc3cc(=O)n4ccccc4n3)CC2)cc1,-4%,19,.,.,-6%
COc1ccc(OCc2cc(C(=O)N(C)Cc3cnccn3)no2)c(Cl)c1,-8%,38,12%,16%,0%
COc1ccc2nc(NC(=O)Nc3cccc4ccccc34)sc2c1,-19%,9,-16%,-18%,9.2µM*
C=CCC(O)(C#Cc1ccccc1)c1ccccc1 (centres undefined),.,.,27%,5%,.

# Screening results from PubChem BioAssay.
